This passage reports inhibition results from PubChem BioAssay AID449762 (Southern Research Specialized Biocontainment Screening …, 2010).

SMILES strings stand for the structures. Screen size: about 330,000 compounds; about 1,900 (0.58%) were called active. Roughly 4% stayed inconclusive and do not appear here. These entries were drawn from the full list. Entries with a potency or affinity are not part of this list. Unmarked numbers belong to inactive results. No stated cut-off is given here; in the data, inconclusive means inhibition above about 70% without an active follow-up result; inactive means below that.

This test in a line: M. tuberculosis growth inhibition, HTS (AID 449762).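 Further: bacterial growth assessed after seven days of incubation.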 As to conditions: M. tuberculosis H37Rv growth inhibition, 7H9 media; at 25 µM; hits give high values.
Take `COc1ccc(C(=O)CCN2CCc3cc(OC)c(OC)cc3C2)cc1`: the inhibition was 68.3%.

On to `COc1cc2c(cc1OC)CN(CCOc1ccc(Br)cc1)CC2`, for which the inhibition is -0.08%.

With `COc1cc(OC)cc(C(=O)N[C@H](C(=O)OCC(=O)c2c[nH]c3ccccc23)C(C)C)c1`, the inhibition is -5.93%.

As for `C=C1SC(Nc2c(C)cc(C)cc2C)=NC12CCCCC2`, the inhibition is 4.72%.

For `Cc1cc(C)n(Cc2ccc(C(=O)NN)o2)n1`, the inhibition was -3.98%.

`CCOC(=O)C1CCN(c2nc(C)nc3c2oc2ccccc23)CC1`: the inhibition is 13.6%.

Turning to `Cc1nc(N2CCOCC2)c2oc3ccccc3c2n1`, the inhibition is -22.1%.

For the molecule `CCOc1ccc(C2CC(c3ccc(CC)cc3)Nc3nc(N)nn32)cc1` (stereo unspecified), the inhibition was 53.9%.

As for `CCCCc1nc2cc(C(=O)NCc3nccn3CC)ccc2o1`, the inhibition was -0.01%.

`O=C(NNC(=S)NC1CCCCC1)c1sc2ccccc2c1Cl`: the inhibition was 4.12%.

With `O=C(NC(=S)NCCO)c1sc2ccccc2c1Cl`, the inhibition is -1.03%.

For `NC(=O)COC(=O)c1cc(-c2cccs2)nn1-c1ccccc1`, the inhibition is 3.52%.

In the case of `COC(=O)C1CCN(C(=O)COC(=O)c2cc(-c3cccs3)nn2-c2ccccc2)CC1`, the inhibition is 68.6%.

As to `O=[P+](Cc1ccccc1)Cc1ccccc1`, the inhibition was 5.56%.

`CCOc1cc2c(cc1OCC)-n1cccc1C(c1ccc(OC)cc1)NC2` (stereo unspecified): the inhibition was 12.2%.

With `CCOc1cc2c(cc1OCC)-n1cccc1C(c1ccc(F)cc1)NC2` (stereo unspecified), the inhibition is 4.18%.

As for `CCN1CCN(C(C(=O)NC2CCCCC2)c2ccc(Cl)cc2)CC1` (stereo unspecified), the inhibition is -6.43%.

With `Cc1cc(-c2ccc(C)c(S(=O)(=O)NCCCN3CCN(c4ccccc4)CC3)c2)on1`, the inhibition is 36.8%.

Take `COc1ccc(-c2cc(C)no2)cc1S(=O)(=O)NCCCN1CCN(c2ccccc2)CC1`: the inhibition is 1.94%.

As to `c1ccc2c(c1)nc1n2CCS1`, the inhibition was -2.74%.

As to `COc1cc(C(=O)NNC(=O)c2ccc3ccccc3n2)cc(OC)c1OC`, the inhibition was 5.84%.

For `COc1cccc(NC(=O)/C=C/c2ccccc2[N+](=O)[O-])c1`, the inhibition was -3.12%.

As for `CCn1c2ccccc2c2nnc(SCCN3CCCCC3)nc21`, the inhibition is 5.94%.

For `CCN(CC)CCSc1nnc2c3ccccc3n(Cc3ccccc3)c2n1`, the inhibition was 3.52%.

Consider `CCOC(=O)C1(CC2CCCCO2)CCN(Cc2nc3ccccc3nc2C)CC1` (stereo unspecified), for which the inhibition is 0.36%.

Regarding `CCOC(=O)c1cccc(NC(=O)C2CCN(S(=O)(=O)c3cccs3)CC2)c1`, the inhibition is -3.98%.

`COCCCNC(=O)c1sc2ncnc(N3CCc4ccccc4C3)c2c1C`: the inhibition was 22.6%.

Turning to `CCN1CCN(C(=O)c2sc3ncnc(N4CCc5ccccc5C4)c3c2C)CC1`, the inhibition is 1.76%.

In the case of `O=C(NCCN1CCCCC1)c1ccc2c(c1)OCCO2`, the inhibition is 1.64%.

In the case of `O=C(O)CCC(=O)N1CCN(c2nc(-c3ccccc3Cl)c3cc(Br)ccc3n2)CC1`, the inhibition is 8.23%.

For the molecule `O=C(O)CCCC(=O)N1CCN(c2nc(-c3ccccc3Cl)c3cc(Br)ccc3n2)CC1`, the inhibition was 2.83%.

On to `Cc1ccc(N(C(=O)c2csnn2)C(C(=O)NC2CCCCC2)c2ccccn2)c(C)c1` (stereo unspecified), for which the inhibition is -6.22%.

Regarding `COc1cc(CC(=O)O)ccc1OCc1ccccc1`, the inhibition is -4.67%.

In the case of `COc1ccc(N(CC(=O)NC2CCCCC2)C(=O)CNC(=O)c2cccs2)cc1OC`, the inhibition is -4.95%.

As for `CCNC(=O)c1ccccc1NC(=O)c1cccc(S(=O)(=O)N2CCOCC2)c1`, the inhibition was 1.29%.

With `CC(NC(=O)c1ccccc1Cl)C1CC2CCC1C2` (stereo unspecified), the inhibition is 4.24%.

As to `Cc1ccccc1C(=O)NC(C)C1CC2CCC1C2` (stereo unspecified), the inhibition is 4.28%.

Regarding `COc1ccc(C(=O)NC(C)C2CC3CCC2C3)c(OC)c1` (stereo unspecified), the inhibition was 7.27%.

In the case of `COc1ccc(C(=O)NC(C)C2CC3CCC2C3)cc1` (stereo unspecified), the inhibition is 0.61%.

Take `Cn1cnnc1SCC(=O)NCCc1ccccc1`: the inhibition was 0.84%.

Consider `COC(=O)CCC(=O)Nc1cccc(Br)c1`, for which the inhibition was -7.91%.

`CC(C)(C)NC(=O)CSc1ncnc2c1nnn2Cc1ccccc1Cl`: the inhibition was 18%.

On to `COCCCN1C(=O)c2ccc(C(=O)N3CCN(c4ccc(OC)cc4)CC3)cc2C1=O`, for which the inhibition was 0.38%.

On to `Cc1cc(C)c(-n2nnnc2SCC(=O)c2cc3ccccc3o2)c(C)c1`, for which the inhibition was -0.74%.

As to `COC(=O)CSc1nnc(NC(=O)c2ccc3c(c2)OCO3)s1`, the inhibition was 56.1%.

For `CCOC(=O)CNC(=O)CSc1nnc(NC(=O)c2ccc3c(c2)OCO3)s1`, the inhibition is -3.99%.

Take `COc1cccc(N2CCN(C(=O)c3cccn4c(=O)c5c(C)c(C)sc5nc34)CC2)c1`: the inhibition was -1.68%.

Regarding `CCOc1ccc(CCNC(=O)COC(=O)c2cc(OC)c(OC)c(OC)c2)cc1OCC`, the inhibition was -6.27%.

For the molecule `Cc1nnc(NC(=O)c2csc3c2CCC(C)C3)s1` (stereo unspecified), the inhibition is 6.53%.

Turning to `CCc1nnc(NC(=O)c2csc3c2CCC(C)C3)s1` (stereo unspecified), the inhibition is 0.85%.

On to `O=C(C1CCCN1S(=O)(=O)c1ccc(Cl)c(Cl)c1)N1CCOCC1` (stereo unspecified), for which the inhibition was 1.37%.

As to `OCC[C@H]1C[C@@H](O)[C@H](O)[C@]2(OCc3ccccc32)O1`, the inhibition is 4.05%.

In the case of `CN(C)CCCNC(=S)N(CCN(C)C)Cc1cc2cc3c(cc2[nH]c1=O)OCCO3`, the inhibition is -2.66%.

As for `CCOc1ccccc1N1CCN(CC(=O)Nc2cc(C)on2)CC1`, the inhibition is -0.33%.

`O=C(Nc1ccccc1O)c1ccccc1O`: the inhibition was -2.76%.

`CC(=O)Nc1ccccc1O`: the inhibition was -6.49%.

`CCC(=O)c1ccc(OCC(O)CNC2CCCC2)cc1` (stereo unspecified): the inhibition is -4.31%.

As for `Cc1ccc(Cn2ncc3c(N4CCN(Cc5ccc(Cl)cc5)CC4)ncnc32)cc1`, the inhibition is 35%.

In the case of `Clc1ccc(Cn2ncc3c(N4CCCC4)ncnc32)cc1`, the inhibition was 6.77%.

Take `COc1ccc(NC(=O)c2c3c(nc4ccccc24)CCC3)cc1`: the inhibition was 2.33%.

For `CCCC(O)(CCC)C(=O)NN(C(=O)CCl)c1ccccc1`, the inhibition was 64.3%.

With `CCC(O)(CC)C(=O)NN(C(=O)CCl)c1ccccc1`, the inhibition is 64.9%.

`CC(C)(C)NC(=O)C1Cc2ccccc2CN1S(=O)(=O)c1ccc(F)cc1` (stereo unspecified): the inhibition is -4.99%.

For `CC(C)Oc1cccc(C(=O)C2CCCN(Cc3cnc(N4CCOCC4)s3)C2)c1` (stereo unspecified), the inhibition is 0.96%.

Turning to `CCN(CC)CCN(C(=O)c1ccc(S(=O)(=O)N2CCCCC2)cc1)c1nc2cc3c(cc2s1)OCO3`, the inhibition is 1.42%.

On to `CCOC(=O)N1CCN(S(=O)(=O)c2ccc(C(=O)N(CCN(CC)CC)c3nc4ccc(C)cc4s3)cc2)CC1`, for which the inhibition is -2.86%.

Consider `CCN(CC)C(=O)N1CCC(NC(=O)c2ccc(C(C)(C)C)cc2)CC1`, for which the inhibition is 9.36%.

As to `Cc1cc(NC(=O)CSc2nc3ccccc3s2)no1`, the inhibition is 3.12%.

Regarding `Cc1ccc(C=C2C(=O)c3ccccc3C2=O)o1`, the inhibition was -3.84%.

In the case of `NS(=O)(=O)c1ccc(-c2ccc(/C=C3\C(=O)Nc4ccccc43)o2)cc1`, the inhibition was -2.7%.

For the molecule `CC1CN(S(=O)(=O)c2cccc(C(=O)NCCCn3ccnc3)c2)CC(C)O1` (stereo unspecified), the inhibition is -14.2%.

With `CCOC(=O)NC(=O)c1cn(N(C)c2ncc(C(F)(F)F)cc2Cl)c(=O)[nH]c1=O`, the inhibition was -2.39%.

Turning to `CC(OC(=O)c1cc[n+]([O-])cc1)C(=O)Nc1ccc(Cl)cn1` (stereo unspecified), the inhibition is -4.2%.

Turning to `CC(OC(=O)c1ccco1)C(=O)Nc1ccc(Cl)cn1` (stereo unspecified), the inhibition was 0.78%.

Take `COC(=O)c1sccc1-n1cccc1C(=O)C(=O)N1CCCC1`: the inhibition is 0.85%.

With `CCOCc1cnc(C)nc1NCC(=O)c1c(C)[nH]c2ccc(OC)cc12`, the inhibition was -0.42%.

`CCn1cc(C(=O)N2CCN(c3cccc(Cl)c3)CC2)c2cc(OC)c(OC)cc2c1=O`: the inhibition was -2.64%.

As to `COc1cc2c(C(=O)N3CCN(c4cccc(Cl)c4)CC3)cn(C)c(=O)c2cc1OC`, the inhibition is -1.4%.

Regarding `O=C(O)CCC(=O)NNC(=O)CCC1CCCCC1`, the inhibition was 0.82%.

For the molecule `CCOC(=O)c1c(NC(=O)OC)sc(C(=O)N(CC)CC)c1C`, the inhibition is 10.1%.

Turning to `CCN(CC)C(=O)c1[nH]cnc1C(=O)NCc1ccc(CNC(=O)OC(C)(C)C)cc1`, the inhibition is -4.15%.

As for `Cc1oc2nc(SCC(=O)NC3CCCCC3)nc(N)c2c1C`, the inhibition was 3.18%.

In the case of `COc1cccc(CC2(CO)CCCN(Cc3cc4ccccc4[nH]3)C2)c1` (stereo unspecified), the inhibition is 10.5%.

On to `COc1cccc(CC2(CO)CCCN(Cc3ccc(C)s3)C2)c1` (stereo unspecified), for which the inhibition is 1.24%.

As for `COc1ccccc1CCNC(=O)CCSc1nc(-c2ccco2)cc(C(F)(F)F)n1`, the inhibition is -1.55%.

As to `CCCN=Cc1sc2ccc(OCC)cc2c1O`, the inhibition was -4.1%.

With `Cc1cccc(NC(=O)/C(C#N)=C\c2cccnc2)c1`, the inhibition was -10.8%.

Regarding `COc1cc2nc(CN3CC=C(c4ccccc4)CC3)[nH]c(=O)c2cc1OC`, the inhibition is 3.16%.

With `NC(=O)C1CCN(Cc2nc3cc(C(F)(F)F)ccc3c(=O)[nH]2)CC1`, the inhibition is 2.7%.

For `COc1ccc(CCNC(=O)CCNS(=O)(=O)c2cccc3nonc23)cc1OC`, the inhibition was 2.46%.

Take `COC(=O)/C=C1/S/C(=N/NC(=O)c2ccccc2)NC1=O`: the inhibition is -1.82%.

With `O=C(CN1CCCCC1)N/N=C/c1ccccc1OCc1ccccc1`, the inhibition is -1.99%.

Turning to `Cn1c(=O)c2c(ncn2CC(=O)Nc2ccccc2Sc2ccccc2)n(C)c1=O`, the inhibition was -2.88%.

`CN(C)C(=O)c1cc(C(=O)c2ccc(F)cc2C(F)(F)F)c[nH]1`: the inhibition was -3.23%.

Regarding `CCSc1nnnn1-c1ccccc1`, the inhibition is 3.88%.

Take `c1ccc(-n2nnnc2SCCCSc2nc3ccccc3s2)cc1`: the inhibition is -4.17%.
